From the OligoGym collection come the findings set out here.
Note: reference of the scale not given here.

One test addresses SURF1. Nature of the test: pooled miR-30 sensor sort-seq; sequence = guide strand. The following applies: shRNA.
For the sequence TAGGAATTTCTTAAACCACAGG, the sensor-assay potency score (higher = more potent) was -0.992. As for TACCAGTAGCACATGATCCAGC, the sensor-assay potency score (higher = more potent) was -0.00567. For the sequence TTCCAGGTCTCGATAATGCCAG, the sensor-assay potency score (higher = more potent) is -0.863.

As to TTCCTCAGAGTAACTCTGGTTT, the sensor-assay potency score (higher = more potent) is -0.24.

For TTAAACCACAGGTAGGATGTAG, the sensor-assay potency score (higher = more potent) was -0.235.

Another test concerns the target SYBU. The test is described as above. The following applies: shRNA.
Regarding TTGTAGGAGCCTGAGTTGCTAC, the sensor-assay potency score (higher = more potent) was -1.24. With TTGATTCCTTCTTATATCGAGA, the sensor-assay potency score (higher = more potent) was -0.708. Take TTCACCAACCATTCCAATCGTG: the sensor-assay potency score (higher = more potent) came to 0.00982. The same measure, in the same setting: under TTAAATGGAAACACTAATCTTT stands 0.258. TTTGATTCCTTCTTATATCGAG yielded a sensor-assay potency score (higher = more potent) of 0.632. For TTCTGCATCCACATTGGCGTAG, the sensor-assay potency score (higher = more potent) was -0.476.

In the case of TAACAGTTTAAGAACAAACAAG, the sensor-assay potency score (higher = more potent) was -1.43. TTCGATGACCTGTTTGAGCTGT: the sensor-assay potency score (higher = more potent) came out at 0.425.

Turning to TCATCGAACAAATCTGTGCTGT, the sensor-assay potency score (higher = more potent) is -0.248. Regarding TCACCAACCATTCCAATCGTGC, the sensor-assay potency score (higher = more potent) was -1.21. With TAAAATCAGCTTCACTACCTGG, the sensor-assay potency score (higher = more potent) was -0.495. On the same count and under the same terms, next, TTGCATGAACTTCTGCATCCAC: 0.0297.

The target in a further test is SYCP2L. The test is described as above. Particulars: shRNA.
TTGATTGTTGTGACTTAGCAAA: the sensor-assay potency score (higher = more potent) is -1.27. For the sequence AATATCTTTATCTTCTCCGTTT, the sensor-assay potency score (higher = more potent) was -0.529.

TTCATCACCGCTTCCTTCGGAA: the sensor-assay potency score (higher = more potent) was -0.0578. TTCATGACTTCTTTGTAGCTGA had a sensor-assay potency score (higher = more potent) of 0.227. On to TAGGTTTTTCTTCATCTTCTGA, for which the sensor-assay potency score (higher = more potent) is -0.679.

For TTCTTTGTAGCTGATAATCATG, the sensor-assay potency score (higher = more potent) was -1.28. Still for that read-out and setting: under TTATTGATCTGTCAAGACGGTA stands -0.997. Same read-out and setting: next, TTGGTCACCAAGTCTGTTGTTT: -0.185.

For ATCTTCTATAACACAAATCAGC, the sensor-assay potency score (higher = more potent) is -1.67.

With TATATAAAAAGTGACACTCTGA, the sensor-assay potency score (higher = more potent) was -0.257. For TTCTATAACACAAATCAGCGAC, the sensor-assay potency score (higher = more potent) is -0.297.

Another test concerns the target SYN3. Described as above. Particulars: shRNA.
As for TCGATCACCAACAGGATCCTGG, the sensor-assay potency score (higher = more potent) is -0.321. For the sequence TAATCTCTGCCATCCTTGCTGT, the sensor-assay potency score (higher = more potent) is -0.283. The same measure, in the same setting: under TTGGCCTCGTCTTCACTTGGGG stands -0.142; under TTTGCTGCTGTGGAGATCCGGA, -0.473. As for TTCCACATGCTCTCCAATCAGC, the sensor-assay potency score (higher = more potent) is -0.957. With TTCCACTTTGATCTTTCCCATT, the sensor-assay potency score (higher = more potent) is -1.45. Regarding TAGTTGGATCCAATTTTCTGGA, the sensor-assay potency score (higher = more potent) was -1.06. On the same count and under the same terms, next, TTTTGGAGACAACAAGGTCGGC: -0.766. Take TTTGGAGACAACAAGGTCGGCC: the sensor-assay potency score (higher = more potent) is -0.0801.

For TTTCTGGATGCGGATGTCGTAC, the sensor-assay potency score (higher = more potent) is -1.02. Regarding TTGTAGACGGAGTAGAGAGAGT, the sensor-assay potency score (higher = more potent) was -1.24.
